Source: PubChem BioAssay AID1628 (Sanford-Burnham Center for Chemical Genomics, 2009)
The whole screen tested about 190,000 compounds, of which about 930 (0.49%) were called active.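 Rule for the calls: active = z-score of insulin promoter reporter brightness in nuclei below -3 at 5 µM, with at least 500 cells counted; inconclusive = wells with under 500 cells, flagged as toxic or sparse; inactive = the rest.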 Some of the results follow. Potency and affinity values are given separately.

assay: decrease of insulin promoter-GFP reporter – imaging, high-content screening, mouse beta cells (AID 1628); conditions: MIN6 insulin promoter GFP reporter, at 5 µM, stronger effect = lower value

z-score, active:
COc1cc(OC)cc(-c2cc3nc4c(c(N5CCN(c6ncccn6)CC5)n3n2)CCCC4)c1 -3.61
CCc1ccccc1NC(=S)N(CCN(C)C)C(C)c1ccccn1 (stereo unspecified) -5.14
CC(C)Cn1cc(C(=O)NC2CCN(Cc3ccccc3)CC2)c2c3ccccc3n(C)c2c1=O -3.06
CC1(C)Cc2c(C#N)c(SCCOc3ccccc3)nc(N3CCOCC3)c2CO1 -3.51
CCCNC(=O)Cc1cc(=O)[nH]c(=O)[nH]1 -3.04
CC(C)CCNC(=S)Nc1ccc([N+](=O)[O-])cc1 -5.03
O=C(NC1CCCC1)c1c[nH]c2ccc(F)cc2c1=O -3.28
O=C(Nc1nc(-c2ccc3c(c2)OCO3)cs1)c1ccncc1 -4.14
CN(C)Cc1nc2ccccc2c(=O)n1Cc1nc(C(C)(C)C)cs1 -4
CCN(CC)C(=O)c1sc(NC(=O)c2ccncc2)c(C(=O)OC)c1C -4.37
c1csc(-c2ccnc3ncnn23)c1 -4.89
COc1ccc(-c2cc(C(=O)Nc3cc(S(=O)(=O)N4CCOCC4)ccc3N3CCOCC3)c3ccccc3n2)cc1 -3.45

z-score, inactive:
Cc1cccc2sc(NC(=O)C3CCCN(S(=O)(=O)c4cccc5nonc45)C3)nc12 (stereo unspecified) 6.61
Cc1cc(C)c(C(=O)O)c(CC(C)(C)C(=O)O)c1 3.14
COC(=O)c1cc(-c2c(C)oc3cc(O)ccc3c2=O)c(C)o1 0.55
NCC12CC3CC(C1)CC(CN)(C3)C2 3.09
O=C(CSc1ccc(-c2ccccc2)nn1)NCC1CCCO1 (stereo unspecified) 3.02
CC(=O)C1=C(C)Nc2ncnn2C1c1ccc(Cl)cc1Cl (stereo unspecified) 3.45
Cc1ccc(S(=O)(=O)N2CCCC2C(=O)N(C)Cc2cccs2)cc1 (stereo unspecified) 4.2
Cn1cnc2c(NCc3ccco3)ncnc21 -0.11
O=C(CSc1ncccn1)NC(=O)c1ccccc1 0.73
COc1cc(NC(=O)Cn2cnc3sc(C)c(S(=O)(=O)N4CCN(C)CC4)c3c2=O)cc(OC)c1OC 1.41
CCC(C)NS(=O)(=O)c1ccc(OCC(=O)N2CCC(C)CC2)cc1 (stereo unspecified) 0.84
COc1ccccc1NC(=O)C1=C(C)NC(SCC(=O)c2ccc(C)cc2)=C(C#N)C1c1ccco1 (stereo unspecified) 3.29
CCC(Sc1nnc(C)s1)C(=O)Nc1nccs1 (stereo unspecified) 1.54
CCOc1cc2[nH]c(=O)n(Cc3ccc(C(=O)NCCOC)cc3)c(=O)c2cc1OCC 1.15
